Laboratory results published in PubChem BioAssay (NCATS).
Records with an inconclusive call do not appear. Calls of active or inactive are those of the source. Calls follow the shape of the dose curve; as a rule, active = well fitted curve in the direction sought with a large enough effect; inconclusive = small, poorly fitted or top-dose-only effect, or another doubt; inactive = no such curve, though single readings can be large; an effect the other way counts as inactive or inconclusive.

Experiments:
[1] = Quantitative High-Throughput drug screen in 47 multiple myeloma cell lines against the NCATS MIPE library collection: FR4_PLB cell viability assay (AID 1918924; also: nearly all actives have a fitted effect of over 35% in size)
How it was run: (§1)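 Inhibition of cell viability is measured here. Each line was plated at 500 cells per well, treated with MIPE 4.0 drugs, kept 48 hours at 37C, then assayed for ATP content by CellTiter-Glo luminescence.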

[2] = Quantitative High-Throughput drug screen in 47 multiple myeloma cell lines against the NCATS MIPE library collection: EJM_DSMZ cell viability assay (AID 1918926; also: nearly all actives have a fitted effect of over 30% in size)
How it was run: (§2)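 qHTS of the MIPE 4.0 collection: 500 myeloma cells/well, 48 h drug exposure at 37C in 5% CO2, then CellTiter-Glo for 5 min at room temperature before luminescence reading.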

[3] = Quantitative High-Throughput drug screen in 47 multiple myeloma cell lines against the NCATS MIPE library collection: AMO1_DSMZ cell viability assay (AID 1918927; also: nearly all actives have a fitted effect of over 30% in size)
How it was run: as §2

[4] = Quantitative High-Throughput drug screen in 47 multiple myeloma cell lines against the NCATS MIPE library collection: ARP1_JJKsccF8 cell viability assay (AID 1918928; also: nearly all actives have a fitted effect of over 40% in size)
How it was run: (§3)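 Myeloma cells, 500 per well, were exposed to MIPE 4.0 drugs by pin transfer for 48 h at 37 °C, 5% CO2. Viability was read as ATP luminescence with CellTiter-Glo, normalised to DMSO-only (100%) and medium-only (0%) wells.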

[5] = Quantitative High-Throughput drug screen in 47 multiple myeloma cell lines against the NCATS MIPE library collection: ARD_JJKsccE7 cell viability assay (AID 1918929)
How it was run: as §2

[6] = Quantitative High-Throughput drug screen in 47 multiple myeloma cell lines against the NCATS MIPE library collection: KMM1_JCRB cell viability assay (AID 1918960); also: nearly all actives have a fitted effect of over 30% in size
How it was run: as §3

[7] = Quantitative High-Throughput drug screen in 47 multiple myeloma cell lines against the NCATS MIPE library collection: KHM11_PLB cell viability assay (AID 1918962); also: nearly all actives have a fitted effect of over 35% in size
How it was run: as §1

[8] = Quantitative High-Throughput drug screen in 47 multiple myeloma cell lines against the NCATS MIPE library collection: JIM1_ECACC cell viability assay (AID 1918964)
How it was run: as §2

[9] = Quantitative High-Throughput drug screen in 47 multiple myeloma cell lines against the NCATS MIPE library collection: Karpas417_ECACC cell viability assay (AID 1918961); details: Karpas417 myeloma viability, CellTiter-Glo ATP luminescence, 48 h; viability (% of DMSO): at 45.8 µM (top of the series)
How it was run: as §2

[10] = Quantitative High-Throughput drug screen in 47 multiple myeloma cell lines against the NCATS MIPE library collection: JIM3_ECACC cell viability assay (AID 1918963; also: nearly all actives have a fitted effect of over 35% in size)
How it was run: as §1

[11] = Quantitative High-Throughput drug screen in 47 multiple myeloma cell lines against the NCATS MIPE library collection: Karpas620_DSMZ cell viability assay (AID 1918959); also: nearly all actives have a fitted effect of over 30% in size
How it was run: as §1

[12] = Quantitative High-Throughput drug screen in 47 multiple myeloma cell lines against the NCATS MIPE library collection: Delta47_JCRB cell viability assay (AID 1918925; also: nearly all actives have a fitted effect of over 45% in size)
How it was run: as §2

Measured: Potency
Potency is read from the fitted curve at half-maximal effect.

CCOc1cc2ncc(C#N)c(Nc3ccc(OCc4ccccn4)c(Cl)c3)c2cc1NC(=O)C=CCN(C)C
active: [1] 2350 nM | [2] 372 nM | [3] 93.5 nM | [4] 14800 nM | [5] 662 nM | [6] 935 nM | [7] 935 nM | [8] 418 nM

CCOC(=O)N1CCN([N+]([O-])=NOc2ccc([N+](=O)[O-])cc2C#N)CC1
active: [1] 743 nM | [3] 1050 nM | [4] 1050 nM | [5] 833 nM | [6] 1180 nM | [9] 66.2 nM | [10] 1050 nM

COc1ccc2cc([S+]([O-])Cc3ncc(C)c(OC)c3C)nc2c1
inactive: [1] | [2] | [4] | [5] | [10] | [8]

CCOC(=O)[C@H](CCc1ccccc1)N[C@@H](C)C(=O)N1[C@@H](C(=O)O)C[C@H]2CCC[C@@H]21
active: [1] 18700 nM | [2] 20900 nM | [3] 7430 nM | [4] 20900 nM | [5] 9350 nM | [11] 8330 nM | [6] 7430 nM | [7] 9350 nM | [10] 13200 nM | [8] 5260 nM

CC[C@H](CC[C@@H](C)[C@H]1CC[C@H]2[C@@H]3CC=C4C[C@@H](O)CC[C@]4(C)[C@@H]3CC[C@]12C)C(C)C
not listed: [8] | [9] | [12]
inactive: all other assays above

C=C1C(=CC=C2CCC[C@]3(C)[C@@H]([C@H](C)CCCC(C)(C)O)CC[C@@H]23)C[C@@H](O)C[C@@H]1O
active: [1] 14800 nM | [2] 2350 nM | [3] 935 nM | [5] 4180 nM | [6] 4690 nM | [7] 10500 nM | [8] 5260 nM

C[C@]12C=CC(=O)N[C@@H]1CC[C@H]1[C@H]3CC[C@@H](C(=O)Nc4cc(C(F)(F)F)ccc4C(F)(F)F)[C@@]3(C)CC[C@@H]12
active: [1] 18700 nM
inactive: [3] | [5] | [11] | [6] | [7] | [10]

CCc1cnn2c(NCc3ccc[n+]([O-])c3)cc(N3CCCC[C@@H]3CCO)nc12
active: [1] 18.7 nM | [2] 18.7 nM | [3] 23.5 nM | [4] 26.4 nM | [5] 23.5 nM | [11] 33.2 nM | [6] 14.8 nM | [9] 20.9 nM | [7] 18.7 nM | [10] 26.4 nM | [8] 14.8 nM

CNC(=O)c1ccc(Nc2cc(Nc3ccccc3S(=O)(=O)C(C)C)c3cc[nH]c3n2)nc1
active: [1] 4690 nM | [2] 6620 nM | [3] 2090 nM | [4] 18700 nM | [5] 1870 nM | [11] 1320 nM | [6] 1480 nM | [9] 118 nM | [7] 833 nM | [10] 1180 nM | [8] 3320 nM

NC(=O)c1ncn([C@@H]2O[C@H](CO)[C@@H](O)[C@@H]2O)c1N
not listed: [4] | [7] | [8] | [12]
inactive: all other assays above

CC(=O)O[C@@]12CO[C@H]1C[C@H](O)[C@@]1(C)C(=O)[C@H](O)C3=C(C)[C@@H](OC(=O)C(O)[C@@H](NC(=O)OC(C)(C)C)c4ccccc4)C[C@@](O)([C@@H](OC(=O)c4ccccc4)[C@@H]21)C3(C)C (stereo not given in full)
not listed: [9] | [11] | [12]
inactive: all other assays above

NS(=O)(=O)OC[C@@H]1C[C@@H](n2ccc3c(N[C@H]4CCc5ccccc54)ncnc32)C[C@H]1O
active: [1] 9350 nM | [12] 526 nM | [3] 296 nM
inactive: [9]

C[C@H](NCc1ccc2c(c1)nc(NC(=O)c1ccc(-c3cn[nH]c3)s1)n2CCc1ccccc1)C(C)(C)C
active: [1] 1050 nM | [2] 1050 nM | [3] 662 nM | [4] 1320 nM | [5] 526 nM | [11] 743 nM | [6] 833 nM | [7] 590 nM | [10] 1480 nM | [8] 418 nM

CN[C@H](CC(C)C)C(=O)N[C@H]1C(=O)N[C@@H](CC(N)=O)C(=O)N[C@@H]2C(=O)N[C@H]3C(=O)N[C@H](C(=O)N[C@H](C(=O)O)c4cc(O)cc(O)c4-c4cc3ccc4O)[C@H](O)c3ccc(c(Cl)c3)Oc3cc2cc(c3O[C@@H]2O[C@H](CO)[C@@H](O)[C@H](O)[C@@H]2O[C@H]2C[C@](C)(N)[C@H](O)[C@H](C)O2)Oc2ccc(cc2Cl)[C@H]1O
active: [5] 2.3 nM
not listed: [7] | [8] | [9] | [12]
inactive: all other assays above

COC(=O)[C@@H]1CC2=CC(=O)CC[C@]2(C)[C@@]23O[C@@H]2C[C@@]2(C)[C@H](CC[C@@]24CCC(=O)O4)[C@@H]13
not listed: [4] | [9] | [12]
inactive: all other assays above

O=C(C=CC=Cc1ccc2c(c1)OCO2)N1CCCCC1
inactive: [1] | [2] | [3] | [5] | [7] | [10]
